Only some compounds are listed: those with a hit (about 3.8% of all), similar ones and a draw of the others.
ADAM17 inh – ADAM17 inhibitors, primary screen, biochemical, QFRET; recombinant ADAM17, EDANS/DABCYL FRET peptide cleavage; inhibition, % at 6.95 µM; 370,000 tested, 0.83% active; AID 720648, 2013;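 active = inhibition above the mean of compounds lying between control limits plus 3 SD, set per campaign, cut at about 8.5% in these data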;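 note: 0% = DMSO-only wells as the low control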
ADAM10 inh – human ADAM10 inhibitors, primary screen, biochemical, QFRET, HTS. Disintegrin and metalloproteinase domain-containing protein 10 (Homo sapiens), O14672. recombinant ADAM10, EDANS/DABCYL FRET peptide cleavage, 3 h. inhibition, % at 7 µM. 370,000 tested, 0.62% active. AID 720582, 2013;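 active = inhibition above a per-campaign cutoff equal to the mean of compounds falling between control-based bounds plus 3 SD, cut at about 20% in these data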;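 note: 0% = DMSO wells while the 100% control is not disclosed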
proKLK7 act – proKLK7 zymogen activators, primary screen, biochemical, fluorescence intensity. Kallikrein-7 (Homo sapiens), P49862. purified proKLK7, EDANS-DABCYL substrate fluorescence; 100% is mature enzyme control, 0% vehicle. activation, % at 7 µM. 370,000 tested, 0.9% active. AID 652039, 2013;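 active = activation above the mean of all tested compounds plus 3 SD, computed per campaign excluding outliers beyond control limits, cut at about 13% in these data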
Target sequence (P49862 whole entry, looked up): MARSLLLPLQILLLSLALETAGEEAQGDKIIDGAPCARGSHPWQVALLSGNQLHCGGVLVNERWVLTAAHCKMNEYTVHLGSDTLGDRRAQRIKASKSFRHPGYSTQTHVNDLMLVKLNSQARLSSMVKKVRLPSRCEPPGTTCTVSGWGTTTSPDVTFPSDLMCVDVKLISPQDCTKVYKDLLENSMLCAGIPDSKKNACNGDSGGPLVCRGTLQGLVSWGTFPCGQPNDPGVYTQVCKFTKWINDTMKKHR
FGF22 binding – binders of human FGF22 protein, primary screen, FGF22 synaptogenesis inhibitor project, biophysical, thermal shift, single point; recombinant FGF22 thermal shift, SYPRO orange fluorescence; percent of sucrose octasulfate shift, DMSO zero; activity (Tm shift, normalised), % at 9.99 µM; 340,000 tested, 1.5% active; AID 651658, 2012;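 active = mean Tm shift, scaled 0 neutral to 100 positive control, at about 1.3% or above, every replicate too, limit read from the data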
Target sequence (Q9HCT0 whole entry, looked up): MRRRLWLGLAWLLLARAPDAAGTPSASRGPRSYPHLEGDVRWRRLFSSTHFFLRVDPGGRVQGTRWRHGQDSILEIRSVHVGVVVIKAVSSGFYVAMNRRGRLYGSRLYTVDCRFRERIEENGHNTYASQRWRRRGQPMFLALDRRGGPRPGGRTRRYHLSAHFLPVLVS
rRNA inh HTS – reduced GFP signal of wild-type E. coli, primary screen, bacterial rRNA inhibitor project, GFP/RFP fluorescence, OD600, single point | E. coli WT GFP vs humanized-ribosome RFP mutants, 24 h; hits give low values; DMSO median 0, no signal -100 | GFP signal change (wild-type ribosome), % (concentration not given with the values) | 350,000 tested, 1.6% active;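 active = significant combined selectivity score with lowered wild-type GFP, culture density cut under 30%, mutant RFP and density less affected; inactive = any of these conditions unmet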
* = called active by the depositor; i = inactive; . = no result shown.

SMILES | ADAM17 inh | ADAM10 inh | proKLK7 act | FGF22 binding | rRNA inh HTS
C=CCn1c(SCC(=O)Nc2ccccc2-c2ccccc2)nc2cc(C(=O)O)ccc2c1=O | 2 | 6 | 0 | 43* | -17
O=C(NCC1CCCCC1)[C@H]1[C@H](CO)[C@H]2Cn3c(ccc(C4=CCCCC4)c3=O)[C@@H]1N2 | . | . | . | 0 | -1
Cc1c(NC(=O)COC(=O)C2(c3ccccc3F)CCCC2)c(=O)n(-c2ccccc2)n1C | -4 | -1 | -1 | 43* | .
O=C1Nc2ccccc2Oc2cc([N+](=O)[O-])ccc21 | -4 | -1 | 0 | 43* | .
O=C(CCl)Nc1cccc(Oc2cnccn2)c1 | -1 | -5 | 0 | 0 | 10
C[C@H](CO)N1C[C@H](C)[C@@H](CN(C)Cc2ccc(C(F)(F)F)cc2)Oc2ccc(NC(=O)C3CCCCC3)cc2CC1=O | . | . | . | 0 | -2
CCOC(=O)C(=N/O)/C(C)=N/NC(=O)C(=O)Nc1ccc(Cl)cc1 | -4 | 6 | -1 | 0 | -20*
CC(=NNC(=O)c1ccncc1)c1ccccc1O | -2 | -10 | 0 | 0 | -30*
CCN(Cc1ccccc1)c1ccc(/C=N/N2CCOCC2)cc1 | -1 | -8 | 0 | 0 | -22*
Cc1cccc(C)c1Nc1nnc(SC/C(O)=C(\C#N)c2nc3ccccc3[nH]2)s1 | -14 | -46 | -1 | 0 | -34*
COCC#Cc1cnc2c(c1)C(=O)N([C@H](C)CO)C[C@H](C)[C@@H](CN(C)Cc1ccc(F)cc1)O2 | . | . | . | 0 | -3
C[C@@H]1CN([C@H](C)CO)C(=O)CCCn2nncc2CO[C@@H]1CN(C)Cc1ccc(C(=O)O)cc1 | . | . | . | 0 | 0
COc1ccccc1CCc1nnc(CCC(=O)N(C)Cc2ccncc2C)o1 | 2 | 2 | 0 | 0 | 25
COc1ccc(S(=O)(=O)N2CCN(C(=O)COc3ccccc3)CC2)cc1 | 0 | -3 | 1 | 43* | 15
COc1ccc(CCN(Cc2cccs2)S(=O)(=O)c2ccccc2)cc1OC | 7 | 10 | 1 | . | .
CCN1[C@@H]2c3ccc(C4=CCCC4)c(=O)n3C[C@@H]2[C@@H](CO)[C@@H]1C(=O)NCCc1ccccc1 | . | . | . | 0 | -3
Cc1ccc(C(=O)OCC(=O)NCCc2ccc(S(N)(=O)=O)cc2)o1 | -2 | 0 | 0 | 43* | 7
N/C(=N\OC(=O)c1cccc2ccccc12)c1ccncc1 | -5 | -17 | 0 | 0 | -4
CN(C)c1ccc2c(c1)[C@@H]1C[C@@H](CC(=O)NCc3ccc(-c4ccccc4)cc3)O[C@H](CO)[C@@H]1O2 | . | . | . | -1 | -6
COC(=O)C1=CN(c2ccc(OC)cc2OC)C(N)=C(C#N)C1c1ccc(OC)cc1 (stereo unspecified) | -7 | -18 | -48 | 0 | -26*
Cc1ccc(S(=O)(=O)N(C)C[C@@H]2Oc3ccc(NC(=O)Nc4cccc5ccccc45)cc3C(=O)N([C@H](C)CO)C[C@@H]2C)cc1 | . | . | . | . | 1
C[C@H]1CN([C@@H](C)CO)C(=O)CCCn2nncc2CO[C@@H]1CN(C)S(=O)(=O)c1ccccc1F | . | . | . | 0 | -2
COc1ccccc1N1CCN(/N=C/c2cccc(O)c2)CC1 | -2 | -2 | 0 | 44* | 9
CN1N=C(C(=O)N2CCc3c([nH]c4ccccc34)C2c2ccccc2Cl)CCC1=O (stereo unspecified) | 0 | 1 | 2 | 1 | .
CC(C)NC(=O)N(C)C[C@H]1Oc2c(NC(=O)Cn3cnnn3)cccc2C(=O)N([C@H](C)CO)C[C@@H]1C | . | . | . | . | 3
SMILES | ADAM17 inh | ADAM10 inh | proKLK7 act | FGF22 binding | rRNA inh HTS
O=S(=O)(NCC1CCCO1)c1ccc(Cl)c2ccccc12 (stereo unspecified) | 0 | 6 | 0 | 0 | -6
O=C(NCC1CCCO1)c1ccc(NS(=O)(=O)c2ccccc2)cc1 (stereo unspecified) | -3 | -6 | 1 | 45* | 12
N#CCC(=O)N/N=C\c1ccc(OC/C=C/c2ccccc2)cc1 | -4 | 3 | -1 | 0 | -13
Cc1ccc(Oc2coc3cc(O)ccc3c2=O)cc1 | -165 | -480 | -7 | 0 | -24*
COC(=O)[C@H]1[C@H](CO)[C@H]2Cn3c(ccc(C4=CCCC4)c3=O)[C@H]2N1CC1CCOCC1 | . | . | . | 0 | 4
O=c1oc(=S)oc2c1[C@H](c1ccc(Cl)cc1)O[C@H](C1CC1)C2 | -4 | -8 | 0 | 0 | -43*
C[C@H]1CN([C@@H](C)CO)C(=O)c2cccc(NC(=O)Nc3ccc(F)cc3)c2O[C@@H]1CN(C)C(=O)Nc1ccc(C(F)(F)F)cc1 | . | . | . | 1 | -4
CCOC(=O)c1ccc(NC(=O)c2ccc3c(c2)OCO3)cc1 | -4 | 5 | 1 | . | .
COc1cc(/C=C2\SC(=S)N(NC(=O)c3ccccc3O)C2=O)ccc1O | -1 | -7 | 1 | 0 | -41
Cc1ccc(-c2nnc(Nc3ccc(CC(N)=O)cc3)c3ccccc23)cc1S(=O)(=O)NCC1CCCO1 (stereo unspecified) | -3 | -3 | 4 | 0 | -31*
COc1ccc(NC(=O)CSCC(=O)Nc2ccc(C)c(S(=O)(=O)N3CCCCCC3)c2)cc1 | 2 | 6 | 0 | 0 | -35*
Fc1cccc(CCN2C(=S)NC[C@@H]2Cc2ccccc2)c1 | -1 | 6 | 1 | 0 | -48
CCN(C(=O)COC(=O)c1ccc(Cl)c(N)c1)C1CCS(=O)(=O)C1 (stereo unspecified) | -22 | -60 | 0 | 43* | 7
COc1cccc(NC(=O)CN(C)C(=O)c2ccc(N3CCOCC3)c([N+](=O)[O-])c2)c1 | -1 | -2 | 0 | 0 | -2
C[C@H]1CCCCO[C@@H](CN(C)CC2CCCCC2)[C@@H](C)CN([C@@H](C)CO)C(=O)c2cc(NC(=O)Nc3ccc4c(c3)OCO4)ccc2O1 | . | . | . | 1.7* | -13
C[C@H]1CCCCO[C@H](CN(C)S(=O)(=O)c2cn(C)cn2)[C@@H](C)CN([C@@H](C)CO)C(=O)c2cc(NC(=O)Nc3ccc(F)cc3)ccc2O1 | . | . | . | . | 1
CN(C)CC/C=C1/c2cc(F)ccc2Sc2ccc(Cl)cc21 | -1 | 1 | -1 | 0 | -50*
C[C@H](CO)N1C[C@H](C)[C@@H](CN(C)C(=O)Nc2ccc(C(F)(F)F)cc2)Oc2c(NC(=O)Nc3ccc(C(F)(F)F)cc3)cccc2C1=O | 12* | 29* | 0 | 1 | -1
O=C(O)CCCn1cc(NC(=O)COc2ccc([N+](=O)[O-])cc2)cn1 | 0 | 1 | 0 | 43* | 18
C[C@H](CO)N1C[C@H](C)[C@@H](CN(C)Cc2cccc(C(F)(F)F)c2)OCc2ccccc2-c2ccccc2C1=O | . | . | . | . | -21
O=C(c1ccc2c(c1)OCO2)N1CC(=O)N2[C@H](C1)[C@H](c1ccc(C#CC3CCCC3)cc1)[C@@H]2CO | . | . | . | . | -12
